In assay [1] the test system is Aerobactin synthetase IucA (Klebsiella pneumoniae hvKP1). As to the kind of experiment: Biochemical IucA enzyme inhibition primary screen of the Spectrum library (AID 1346200).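 Note: 100% = wells without compound and 0% = wells lacking enzyme.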 Conditions: malachite green pyrophosphate, A620, at 8 µM, stronger effect = lower value.
For assay [2], the system named is Aerobactin synthetase IucA (Klebsiella pneumoniae, hypervirulent). Put plainly: IucA enzyme inhibition, biochemical, LOPAC library, absorbance readout (AID 1346212).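 Note: 100% = no compound wells and 0% = no enzyme wells.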 The following applies: IucA enzyme assay, absorbance (OD) readout; stronger effect = lower value;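 tested at 8 µM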.
Assay [3] is described as follows: circadian clock period modulators, cell-based, LOPAC library, luminescence reporter (AID 2774).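 Note: values are relative to mean of DMSO wells on each plate.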 The following applies: circadian reporter cells, at 7 µM, actives lie on both sides.
The subject of assay [4] is Hepatitis C virus NS3 helicase. Put plainly: HCV NS3 helicase inhibitors, primary screen, biochemical, fluorescence polarization, LOPAC1280 library (AID 687035; in the data active = inhibition above about 37%). The following applies: Purified HCV NS3 helicase, Cy5-dT15 ssDNA binding fluorescence polarization; stronger effect = higher value; concentration not given here. A general note: In fluorescence polarisation assays a small probe gives low polarisation when free and higher when bound to something large.

Assay [5] can be described thus: Cy5 fluorescence quenching or enhancement artefacts, artefact control for HCV NS3 helicase inhibitor project, biochemical, LOPAC1280 (AID 687037). The following applies: Cy5-DNA-NS3h complex fluorescence interference counterscreen. For orientation: A counterscreen serves to expose hits that act by an unwanted route or on another target.
The nature of assay [6]: sensitizers of A549 cells to miR-34 induction, primary screen, imaging, A549 dox-inducible miR-34, nuclei and caspase counts (AID 1347080;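 active = compounds whose cell count with miR-34 switched on is under 0.7 times the count with it off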). Conditions: A549 miR-34 inducible, Hoechst nuclei count, 48 h.
Assay [7] can be described thus: viability rescue of complex I mutant cybrids, primary screen, cell-based, galactose medium, ATP luminescence (AID 1645843;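 active = z-score of at least 1.8 in each of two replicates, scored against plate mean and spread of sample wells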;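 note: positive z means more ATP and so rescue of galactose-driven cybrid death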). The following applies: complex I mutant cybrid cells, 72 h, stronger effect = higher value.

Activity calls are given as the source filed them. Unless noted, the rule behind the calls is not given here.

Consider `CN(C)CCN(Cc1cccs1)c1ccccn1`, for which the activity remaining in assay [1] is 120% (inactive). The remaining activity in assay [2] is 93% (inactive).

Take `CN1CCN2c3ccccc3Cc3ccccc3C2C1` (centres undefined): the activity remaining in assay [1] is 119% (inactive). The remaining activity in assay [2] is 120% (inactive).

For the compound `c1ccc2c(CC3=NCCN3)cccc2c1`, the activity remaining in assay [1] is 106% (inactive). For the same compound, in assay [2], the remaining activity is 115% (inactive).

For the compound `NC(=O)N1c2ccccc2C=Cc2ccccc21`, the activity remaining in assay [1] is 114% (inactive). Moreover, the remaining activity in assay [2] is 102% (inactive).

For `CCCN1C[C@H](CSC)C[C@@H]2c3cccc4[nH]cc(c34)C[C@H]21`, the activity remaining in assay [1] was 120% (inactive). Also, the remaining activity in assay [2] was 95.5% (inactive).

`COc1ccc2c(c1)c(CC(=O)O)c(C)n2C(=O)c1ccc(Cl)cc1`: in assay [1], the activity remaining is 103% (inactive). The remaining activity in assay [2] was 92% (inactive).

For the compound `CC(=O)OC(C)C[N+](C)(C)C` (centres undefined), the activity remaining in assay [1] was 80.8% (inactive). Moreover, the remaining activity in assay [2] was 119% (inactive).

Regarding `CSc1ccc2c(c1)C(N1CCN(C)CC1)Cc1ccccc1S2` (centres undefined), in assay [1], the activity remaining was 103% (inactive). Also, the remaining activity in assay [2] is 114% (inactive).

As for `Cc1ccc(S(=O)(=O)NC(=O)NN2CCCCCC2)cc1`, the activity remaining in assay [1] was 117% (inactive). For the same compound, in assay [2], the remaining activity was 91.6% (inactive).

With `CC(=O)CCCCn1c(=O)c2c(ncn2C)n(C)c1=O`, the activity remaining in assay [1] is 82.4% (inactive). Also, in assay [2], the remaining activity is 123% (inactive).

`O=C1N=C(O)CN1/N=C/c1ccc(-c2ccc([N+](=O)[O-])cc2)o1`: in assay [1], the activity remaining was 118% (inactive). Further, the remaining activity in assay [2] is 100% (inactive).

Consider `CN(C)CCOC(=O)COc1ccc(Cl)cc1`, for which, in assay [1], the activity remaining was 124% (inactive). In addition, the remaining activity in assay [2] is 112% (inactive).

For the compound `NC[C@H](O)c1ccc(O)c(O)c1`, the activity remaining in assay [1] is 107% (inactive). The remaining activity in assay [2] was 118% (inactive).

Regarding `N[C@@H](Cc1ccc(O)c(O)c1)C(=O)O`, the activity remaining in assay [1] is 115% (inactive). Further, the remaining activity in assay [2] is 97% (inactive).

With `CN=C(NC#N)NCCSCc1nc[nH]c1C`, the activity remaining in assay [1] is 98.9% (inactive). For the same compound, the remaining activity in assay [2] was 116% (inactive).

In the case of `COc1cc2nc(N3CCN(C(=O)C4CCCO4)CC3)nc(N)c2cc1OC` (centres undefined), the activity remaining in assay [1] was 119% (inactive). The remaining activity in assay [2] was 102% (inactive).

On to `CN(C)CCCN1c2ccccc2CCc2ccc(Cl)cc21`, for which the activity remaining in assay [1] is 111% (inactive). In addition, in assay [2], the remaining activity is 117% (inactive).

As for `O=C(O)c1cccnc1Nc1cccc(C(F)(F)F)c1`, the activity remaining in assay [1] was 117% (inactive). In assay [2], the remaining activity is 115% (inactive).

`CCN(CC)CCOCCOC(=O)C1(c2ccccc2)CCCC1`: the activity remaining in assay [1] was 93.9% (inactive). Further, the remaining activity in assay [2] is 113% (inactive).

Consider `O=C(O)c1cc(=O)c2ccccc2[nH]1`, for which the activity remaining in assay [1] is 113% (inactive). Moreover, the remaining activity in assay [2] is 109% (inactive).

Turning to `O=C(O)c1cc(=O)c2c(Cl)cc(Cl)cc2[nH]1`, the activity remaining in assay [1] is 103% (inactive). Also, the remaining activity in assay [2] was 110% (inactive).

For the compound `CC(=O)NCCc1c[nH]c2ccc(O)cc12`, the activity remaining in assay [1] is 113% (inactive). Moreover, in assay [2], the remaining activity was 106% (inactive).

`C=Cc1c(C)c2cc3[nH]c(cc4nc(cc5nc(cc1[nH]2)C(C)=C5CCC(=O)O)C(CCC(=O)O)=C4C)c(C)c3C=C`: in assay [1], the activity remaining is 97.5% (inactive). Moreover, the remaining activity in assay [2] is 107% (inactive).

Turning to `CC1=C(/C=C/C(C)=C/C=C/C(C)=C/C(=O)O)C(C)(C)CCC1`, the activity remaining in assay [1] was 109% (inactive). In addition, in assay [2], the remaining activity is 92% (inactive).

For `CCCC(CCC)C(=O)O`, in assay [1], the activity remaining is 108% (inactive). Also, the remaining activity in assay [2] was 110% (inactive).

Consider `CC(CN(C)C)CN1c2ccccc2CCc2ccccc21` (centres undefined), for which the activity remaining in assay [1] is 105% (inactive). Also, the remaining activity in assay [2] was 106% (inactive).

As to `NC1(C(=O)O)CC1`, the activity remaining in assay [1] was 94.3% (inactive). In addition, the remaining activity in assay [2] was 88.1% (inactive).

With `Cc1ccc(C(=O)Nc2ccc(S(=O)(=O)O)c3cc(S(=O)(=O)O)cc(S(=O)(=O)O)c23)cc1NC(=O)c1cccc(NC(=O)Nc2cccc(C(=O)Nc3cc(C(=O)Nc4ccc(S(=O)(=O)O)c5cc(S(=O)(=O)O)cc(S(=O)(=O)O)c45)ccc3C)c2)c1`, the activity remaining in assay [1] is 69% (active). For the same compound, in assay [2], the remaining activity was 34.4% (active).

In the case of `NC12CC3CC(CC(C3)C1)C2`, the activity remaining in assay [1] is 107% (inactive). For the same compound, the remaining activity in assay [2] was 119% (inactive).

For `CN/C(=C\[N+](=O)[O-])NCCSCc1ccc(CN(C)C)o1`, the activity remaining in assay [1] was 91.1% (inactive). The remaining activity in assay [2] was 101% (inactive).

On to `CC(=O)Oc1ccccc1C(=O)O`, for which the activity remaining in assay [1] is 109% (inactive). In addition, the remaining activity in assay [2] was 118% (inactive).

Turning to `CN(C)CCCC1(c2ccc(F)cc2)OCc2cc(C#N)ccc21` (centres undefined), in assay [1], the activity remaining is 102% (inactive). Besides, the remaining activity in assay [2] is 124% (inactive).

As to `Clc1cccc(Cl)c1NC1=NCCN1`, the activity remaining in assay [1] was 119% (inactive). In addition, in assay [2], the remaining activity was 122% (inactive).

With `CCCC(C(=O)OCCN(CC)CC)(c1ccccc1)c1ccccc1`, the activity remaining in assay [1] is 105% (inactive). In assay [2], the remaining activity is 118% (inactive).

Turning to `NCCCCCC(=O)O`, the activity remaining in assay [1] was 113% (inactive). Also, the remaining activity in assay [2] was 113% (inactive).

Regarding `CC(C)(C(=O)O)c1ccc(C(O)CCCN2CCC(C(O)(c3ccccc3)c3ccccc3)CC2)cc1` (centres undefined), in assay [1], the activity remaining is 113% (inactive). For the same compound, the remaining activity in assay [2] is 107% (inactive).

For `O=C1NCC2(CCN(CCc3ccccc3)CC2)O1`, the activity remaining in assay [1] is 111% (inactive). In assay [2], the remaining activity was 97.8% (inactive).

`CCCN(CCC)C(=O)C(CCC(=O)O)NC(=O)c1ccccc1` (centres undefined): the activity remaining in assay [1] was 115% (inactive). The remaining activity in assay [2] was 99.4% (inactive).

On to `CN1CCC(=C2c3ccccc3CC(=O)c3sccc32)CC1`, for which the activity remaining in assay [1] was 100% (inactive). The remaining activity in assay [2] is 112% (inactive).

For `CN(C)c1ccc(O)c2c1C[C@H]1C[C@H]3[C@H](N(C)C)C(=O)C(C(N)=O)=C(O)[C@@]3(O)C(=O)C1=C2O`, the activity remaining in assay [1] was 105% (inactive). Also, in assay [2], the remaining activity was 110% (inactive).

Regarding `O=c1ccc2ccc(O)c(O)c2o1`, in assay [1], the activity remaining is 103% (inactive). Besides, in assay [2], the remaining activity is 116% (inactive).

Regarding `CCCNC(C)C(=O)Nc1ccccc1C` (centres undefined), the activity remaining in assay [1] was 82% (inactive). Moreover, in assay [2], the remaining activity was 96.4% (inactive).

With `CC(N)C(=O)OC(C)(C)Cc1ccc(Cl)cc1` (centres undefined), the period change in assay [3] was -0.005 h (inactive). Moreover, the inhibition in assay [4] was -4% (inactive). Besides, the fluorescence ratio (interference) in assay [5] was 1 (inactive). Moreover, the activity remaining in assay [1] was 86.1% (inactive). Further, the remaining activity in assay [2] was 119% (inactive). In addition, the fold change was 1.02 (inactive) in assay [6] (stronger effect = lower value) and 1.79 in assay [6] (measured here: relative caspase fold change +Dox/-Dox). Besides, the cell count was 10500 in assay [6] (measured here: total cells with miR-34 induction, stronger effect = lower value) and 10300 in assay [6] (measured here: total cells without miR-34 induction). Besides, in assay [7], the z-score is -0.85 (inactive).

As a reminder, the remaining activity is the signal under treatment as a percentage of the control signal. As a reminder, the inhibition is the change of the read-out against control, counted positive when it falls.
